This note sets out measurements from ChEMBL document CHEMBL1961873, “Compounds: GSK PKIS; Assays: Nanosyn kinase panel” (2012).

For experiment [1], the target named is Mast/stem cell growth factor receptor Kit (Homo sapiens) (UniProt P10721). The note with it: at 1 µM.
The subject of experiment [2] is Mast/stem cell growth factor receptor Kit (Homo sapiens), P10721 [D816V]. Particulars: at 0.1 µM.
For experiment [3] the test system is unchanged. The note with it: at 1 µM.
Experiment [4] concerns Mast/stem cell growth factor receptor Kit (Homo sapiens), P10721 [T670I]. Particulars: at 0.1 µM.
Experiment [5] shares this test system. The note with it: at 1 µM.
The subject of experiment [6] is Mast/stem cell growth factor receptor Kit (Homo sapiens), P10721 [V560G]. Particulars: at 0.1 µM.
For experiment [7] the test system is unchanged. Particulars: at 1 µM.
The target of experiment [8] is Tyrosine-protein kinase Lck (Homo sapiens) (UniProt P06239). Particulars: at 0.1 µM.
For experiment [9] the target is unchanged. The note with it: at 1 µM.
Experiment [10] has as its target Leukocyte tyrosine kinase receptor (Homo sapiens) (UniProt P29376). Particulars: at 0.1 µM.

Each structure is given as a SMILES string.

Chain of Leukocyte tyrosine kinase receptor (Homo sapiens) (P29376 whole entry): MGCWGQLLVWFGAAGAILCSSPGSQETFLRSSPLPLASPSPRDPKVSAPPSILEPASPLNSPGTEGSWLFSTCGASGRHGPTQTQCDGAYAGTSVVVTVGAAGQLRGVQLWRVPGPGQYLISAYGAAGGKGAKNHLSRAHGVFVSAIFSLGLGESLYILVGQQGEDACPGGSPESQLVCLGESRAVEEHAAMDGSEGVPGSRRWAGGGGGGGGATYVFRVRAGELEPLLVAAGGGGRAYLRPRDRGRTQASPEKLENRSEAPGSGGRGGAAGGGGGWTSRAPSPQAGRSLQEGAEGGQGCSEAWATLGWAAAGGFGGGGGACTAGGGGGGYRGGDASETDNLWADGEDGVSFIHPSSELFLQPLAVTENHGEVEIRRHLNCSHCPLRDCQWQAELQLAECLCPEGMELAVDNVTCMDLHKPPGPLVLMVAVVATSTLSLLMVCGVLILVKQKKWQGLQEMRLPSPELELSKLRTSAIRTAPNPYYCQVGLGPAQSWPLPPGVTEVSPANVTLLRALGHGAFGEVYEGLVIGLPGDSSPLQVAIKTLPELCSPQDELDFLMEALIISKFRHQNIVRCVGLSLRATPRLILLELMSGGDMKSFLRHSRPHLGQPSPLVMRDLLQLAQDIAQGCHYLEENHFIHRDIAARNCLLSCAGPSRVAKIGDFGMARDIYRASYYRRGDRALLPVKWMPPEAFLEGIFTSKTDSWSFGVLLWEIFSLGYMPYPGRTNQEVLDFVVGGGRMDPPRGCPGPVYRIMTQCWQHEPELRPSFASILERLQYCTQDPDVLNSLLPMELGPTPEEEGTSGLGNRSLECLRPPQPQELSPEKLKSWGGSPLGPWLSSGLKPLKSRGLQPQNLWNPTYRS
Chain of Mast/stem cell growth factor receptor Kit (Homo sapiens), P10721 [D816V] (P10721 whole entry D816V): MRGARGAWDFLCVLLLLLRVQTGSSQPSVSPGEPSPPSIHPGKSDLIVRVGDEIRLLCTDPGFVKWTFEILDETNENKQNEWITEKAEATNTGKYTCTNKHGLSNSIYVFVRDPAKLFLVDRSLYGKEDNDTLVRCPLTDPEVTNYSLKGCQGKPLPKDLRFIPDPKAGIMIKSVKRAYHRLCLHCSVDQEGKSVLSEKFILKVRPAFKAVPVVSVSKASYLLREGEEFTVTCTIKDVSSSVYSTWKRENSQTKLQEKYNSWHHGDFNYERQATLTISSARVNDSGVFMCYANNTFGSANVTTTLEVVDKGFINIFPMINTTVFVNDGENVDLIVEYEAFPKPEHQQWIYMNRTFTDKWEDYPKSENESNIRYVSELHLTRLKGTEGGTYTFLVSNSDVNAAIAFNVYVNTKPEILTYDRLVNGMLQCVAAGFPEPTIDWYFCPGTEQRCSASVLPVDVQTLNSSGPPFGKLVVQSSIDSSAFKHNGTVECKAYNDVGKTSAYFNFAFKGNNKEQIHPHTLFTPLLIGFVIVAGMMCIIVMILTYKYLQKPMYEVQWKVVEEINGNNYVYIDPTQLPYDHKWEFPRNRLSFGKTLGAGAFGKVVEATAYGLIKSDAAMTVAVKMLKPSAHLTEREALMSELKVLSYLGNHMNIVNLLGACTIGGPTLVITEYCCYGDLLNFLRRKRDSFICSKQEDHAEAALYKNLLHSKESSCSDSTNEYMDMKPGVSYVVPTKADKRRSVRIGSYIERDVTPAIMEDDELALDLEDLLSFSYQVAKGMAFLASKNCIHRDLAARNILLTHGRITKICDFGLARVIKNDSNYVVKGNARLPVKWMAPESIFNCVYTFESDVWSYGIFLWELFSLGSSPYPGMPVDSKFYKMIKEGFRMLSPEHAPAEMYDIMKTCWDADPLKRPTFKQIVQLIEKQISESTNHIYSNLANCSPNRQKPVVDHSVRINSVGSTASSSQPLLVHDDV
Chain of Mast/stem cell growth factor receptor Kit (Homo sapiens), P10721 [T670I] (P10721 whole entry T670I): as the sequence (P10721 whole entry D816V) above, with T670I, V816D counted along it
Chain of Mast/stem cell growth factor receptor Kit (Homo sapiens) (P10721 whole entry): as the sequence (P10721 whole entry D816V) above, with V816D counted along it
Chain of Mast/stem cell growth factor receptor Kit (Homo sapiens), P10721 [V560G] (P10721 whole entry V560G): as the sequence (P10721 whole entry D816V) above, with V560G, V816D counted along it
Chain of Tyrosine-protein kinase Lck (Homo sapiens) (P06239 2-509 limits assumed): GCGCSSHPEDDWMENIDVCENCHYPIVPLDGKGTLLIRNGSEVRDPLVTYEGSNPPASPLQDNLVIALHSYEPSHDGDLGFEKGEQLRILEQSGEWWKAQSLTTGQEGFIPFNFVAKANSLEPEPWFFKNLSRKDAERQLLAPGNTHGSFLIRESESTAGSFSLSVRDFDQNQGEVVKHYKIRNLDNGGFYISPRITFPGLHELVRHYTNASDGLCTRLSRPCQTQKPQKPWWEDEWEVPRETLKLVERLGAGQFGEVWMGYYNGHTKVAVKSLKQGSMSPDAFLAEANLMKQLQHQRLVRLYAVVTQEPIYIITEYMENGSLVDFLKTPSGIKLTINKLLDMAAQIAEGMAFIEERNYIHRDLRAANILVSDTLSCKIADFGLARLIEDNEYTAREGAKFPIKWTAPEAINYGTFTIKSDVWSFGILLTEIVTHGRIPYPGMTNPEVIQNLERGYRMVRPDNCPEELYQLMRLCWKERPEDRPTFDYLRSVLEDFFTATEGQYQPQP

Consider `CC1=C(C(=O)Nc2ccc3[nH]ncc3c2)C(c2ccc3ccccc3c2)CC(=O)N1` (stereo not given), for which the inhibition (commonly the change of the read-out against control, counted positive when it falls) in [1] is 7.55%; in experiment [2] it was 0.15%; in [3], -0.63%; in experiment [4], 1.53%; in experiment [5], 2.53%; in [6], 1.45%. Also, the inhibition in experiment [7] is 2.17%; in experiment [8], 21.1%; in [9], 64.3%; in experiment [10], 2.82%.
With `CCn1c(-c2nonc2N)nc2c(N3CCCC3)nccc21`, the inhibition in experiment [1] was 1.81%; in experiment [2], -1.12%; in experiment [3] it was -0.65%; in experiment [4] it was -1.62%; in experiment [5] it was -1.43%; in experiment [6], -0.78%. The inhibition in experiment [7] was 1.06%; in experiment [8] it was -2.27%; in [9] it was -0.36%; in experiment [10], 0.51%.
On to `CC(=O)Nc1cccc(C#Cc2cncnc2Nc2ccc(OCc3cccc(F)c3)c(Cl)c2)n1`, for which the inhibition in [1] was 2.11%; in experiment [2] it was -0.94%; in [3] it was 3.5%; in experiment [4], -1.12%; in experiment [5], 0.59%; in experiment [6] it was 2.08%. The inhibition is 4.22% in experiment [7], 1.9% in experiment [8], 1.84% in experiment [9] and -0.61% in [10].
Consider `COc1cc2ncn(-c3cc(OCc4ccccc4C(F)(F)F)c(C(N)=O)s3)c2cc1OC`, for which the inhibition in [1] is 20.5%; in [2] it was 5.23%; in experiment [3], 7.66%; in [4], 3.55%; in experiment [5], 9.7%; in experiment [6], -1.78%. Besides, the inhibition in [7] stood at 2.96%; in [8], 0.99%; in [9] it was 12.6%; in experiment [10] it was 2.36%.
As to `Cc1cccc(-c2n[nH]cc2-c2ccc3ncccc3n2)n1`, the inhibition in [1] is 2.16%; in experiment [2], 3.77%; in experiment [3], 18%; in [4], -0.33%; in [5], -0.51%; in [6] it was 3.48%. In addition, the inhibition in experiment [7] was -0.13%; in experiment [8], 0.45%; in experiment [9], 4.51%; in experiment [10], 0.62%.
Consider `COc1ccc2cc(-c3c(-c4ccncc4)nc(-c4ccc([S+](C)[O-])cc4)n3C)ccc2c1` (stereo not given), for which the inhibition in experiment [1] was -0.76%; in experiment [2] it was 1.61%; in [3] it was 4.68%; in experiment [4], -0.37%; in experiment [5], -0.98%; in experiment [6] it was 2.62%. The inhibition was 0.15% in experiment [7], 2.55% in experiment [8], 6.96% in [9] and 2.55% in [10].
`COc1cc2ncn(-c3cc(OCc4ccccc4Cl)c(C(N)=O)s3)c2cc1OC`: the inhibition was 15.6% in experiment [1]; 0.27% in experiment [2]; -0.43% in [3]; 2.57% in experiment [4]; 8.11% in [5]; 2.29% in experiment [6]. The inhibition in experiment [7] stood at 3.13%; in [8] it was 2.94%; in experiment [9] it was 19%; in experiment [10] it was 1.19%.
As to `O=C1NC(=O)C(c2ccc(Cl)cc2)=C1Nc1ccc(Cl)c(C(=O)O)c1`, the inhibition in [1] was -0.38%; in experiment [2], -3.8%; in [3] it was -3.02%; in experiment [4], -0.88%; in experiment [5], -1.49%; in experiment [6] it was 2.75%. For the same molecule, the inhibition in experiment [7] is 8.56%; in experiment [8], -0.44%; in [9], 0.35%; in [10], -1.15%.
As to `CCn1c(-c2nonc2N)nc2cnc(Oc3cccc(NC(=O)c4ccc(OCCN5CCOCC5)cc4)c3)cc21`, the inhibition was 3.53% in experiment [1]; 2.71% in experiment [2]; -0.34% in experiment [3]; 2.87% in experiment [4]; 4.8% in experiment [5]; -1.11% in experiment [6]. The inhibition worked out at 2.85% in [7], 0.98% in experiment [8], 4.63% in [9] and 2.7% in experiment [10].
`CC1=C(C(=O)Nc2ccc3[nH]ncc3c2)C(c2ccc(F)cc2)NC(=O)N1` (stereo not given): the inhibition in experiment [1] was 3.87%; in experiment [2], 0.52%; in experiment [3], 1.15%; in experiment [4] it was 1.53%; in [5] it was 0.34%; in experiment [6] it was -1.67%. The inhibition in [7] was 0.31%; in experiment [8] it was -0.28%; in experiment [9], 3.1%; in experiment [10] it was 0.93%.
Consider `NC(=O)c1cccc(Nc2nccc(Nc3cccc4[nH]ncc34)n2)c1`, for which the inhibition in experiment [1] is 91.1%; in experiment [2] it was -2.32%; in [3], 14.6%; in experiment [4] it was -2.9%; in [5] it was 4.51%; in [6], 5.52%. In addition, the inhibition in [7] amounted to 22.5%; in [8], 36.7%; in experiment [9], 81.8%; in [10], 4.75%.
In the case of `COc1ccc(-c2coc3ncnc(N)c23)cc1`, the inhibition in [1] is 21.7%; in experiment [2] it was 5.53%; in experiment [3], -0.06%; in experiment [4], 3.49%; in [5], 1.89%; in experiment [6], 2.72%. In addition, the inhibition is 7.39% in experiment [7], 1.13% in experiment [8], 6.38% in experiment [9] and 3.02% in experiment [10].
On to `CCn1c(-c2nonc2N)nc2c(C#CC(C)(C)O)nc(OC[C@@H](N)c3ccccc3)cc21`, for which the inhibition in [1] was 2.86%; in experiment [2] it was -1.77%; in experiment [3], 1.93%; in experiment [4] it was -1.49%; in experiment [5], -0.45%; in experiment [6] it was 2.19%. The inhibition in experiment [7] was 2.43%; in [8], -1.85%; in [9] it was 0.18%; in experiment [10], 0.55%.
As to `COc1cc2ncn(-c3cc(O[C@@H](C)c4ccccc4Cl)c(C(N)=O)s3)c2cc1OC`, the inhibition in experiment [1] was 11.9%; in [2] it was 3.28%; in experiment [3], 6.34%; in experiment [4], 3.02%; in experiment [5], 5.54%; in [6], 4.09%. Also, the inhibition in [7] came to 3.09%; in experiment [8], 4.64%; in [9] it was 19.6%; in [10], 3.53%.
Turning to `CCn1c(-c2nonc2N)nc2ccncc21`, the inhibition in experiment [1] is -2.36%; in experiment [2] it was -0.01%; in [3], -2.39%; in experiment [4], 0.62%; in experiment [5], 3.05%; in experiment [6] it was -0.14%. The inhibition was -0.33% in experiment [7], 1.33% in [8], 2.29% in [9] and 1.29% in experiment [10].
On to `COc1cccc(-n2ncc3c(N/N=C/c4cccc(F)c4)ncnc32)c1`, for which the inhibition was 14.1% in [1]; 4.05% in experiment [2]; 1.87% in experiment [3]; 2.67% in [4]; 7.07% in [5]; -0.18% in experiment [6]. Also, the inhibition in experiment [7] was -1.44%; in [8], 7.82%; in experiment [9] it was 40.9%; in experiment [10], 0.92%.
As to `O=C1NC(=O)C(N2CCc3ccccc32)=C1c1ccc(Cl)cc1`, the inhibition in experiment [1] was determined as 12%; in [2], 2.68%; in [3], 2.43%; in [4], 3.14%; in experiment [5] it was 3.85%; in [6], 7%. The inhibition in [7] worked out at 3.94%; in experiment [8] it was 1.6%; in experiment [9], 4.29%; in experiment [10], 2.8%.
